NPR1 activator: GC-A (human) enzyme activation. 0.14% of 370,000 active. activation, % at 10 µM. HEK293 GC-A cells, cGMP TR-FRET, EC30 ANP; 0% at EC30 ANP, 100% saturating ANP. P16066; in the data active means activation above about 40%
Target sequence (P16066 whole entry, looked up): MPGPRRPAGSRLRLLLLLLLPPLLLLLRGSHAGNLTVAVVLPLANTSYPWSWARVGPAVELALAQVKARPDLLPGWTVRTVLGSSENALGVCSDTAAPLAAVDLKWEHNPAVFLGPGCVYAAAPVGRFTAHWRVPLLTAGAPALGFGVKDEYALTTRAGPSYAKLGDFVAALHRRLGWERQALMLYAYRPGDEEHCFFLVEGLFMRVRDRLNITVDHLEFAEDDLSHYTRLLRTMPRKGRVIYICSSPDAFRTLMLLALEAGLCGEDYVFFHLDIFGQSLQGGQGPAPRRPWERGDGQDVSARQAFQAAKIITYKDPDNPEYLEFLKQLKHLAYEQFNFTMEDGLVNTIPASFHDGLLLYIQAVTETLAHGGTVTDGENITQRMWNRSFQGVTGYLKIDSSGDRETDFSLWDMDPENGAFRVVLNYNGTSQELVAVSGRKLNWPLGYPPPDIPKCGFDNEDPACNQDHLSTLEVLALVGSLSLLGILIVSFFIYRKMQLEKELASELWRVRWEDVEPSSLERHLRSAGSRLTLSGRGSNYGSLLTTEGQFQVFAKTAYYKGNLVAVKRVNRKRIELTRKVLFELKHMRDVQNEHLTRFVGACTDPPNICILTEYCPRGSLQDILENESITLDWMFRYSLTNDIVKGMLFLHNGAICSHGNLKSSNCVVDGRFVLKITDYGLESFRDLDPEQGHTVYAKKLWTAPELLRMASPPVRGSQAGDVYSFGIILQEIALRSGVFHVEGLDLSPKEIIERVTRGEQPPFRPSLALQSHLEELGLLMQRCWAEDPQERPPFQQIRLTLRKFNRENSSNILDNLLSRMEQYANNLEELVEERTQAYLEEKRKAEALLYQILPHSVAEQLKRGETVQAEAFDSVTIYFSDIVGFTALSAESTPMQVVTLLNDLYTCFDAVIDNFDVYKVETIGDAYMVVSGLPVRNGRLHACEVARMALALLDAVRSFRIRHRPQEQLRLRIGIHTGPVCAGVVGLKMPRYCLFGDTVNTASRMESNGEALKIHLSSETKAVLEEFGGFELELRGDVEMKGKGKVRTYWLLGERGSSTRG
GC-B act: GC-B (human) receptor activation | P20594 | HEK293-GC-B cells, CNP EC30, cGMP TR-FRET; 0% at EC30 CNP, 100% saturating CNP | activation, % at 10 µM | 0.11% of 370,000 active;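 active means activation at 10 µM reaching about 35% in either raw or pattern-adjusted values, limit read from the data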
FAS-TE inh: FAS thioesterase (human) inhibition. 0.67% of 360,000 active. inhibition, % at 15 µM. P49327. recombinant FAS-TE, OMFH fluorogenic substrate, fluorescence endpoint. AID 602261;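 active means compounds whose normalised, plate-corrected inhibition of enzyme fluorescence in the single-dose primary screen is 50% or more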;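 further: 0% = DMSO with enzyme and 100% = substrate without enzyme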
aDG glyco up: alpha-DG glycosylation activation; Pro5-aDG cells, alpha-DG glycosylation AlphaScreen (IIH6); 0% Pro5, 100% B10-LARGE cell signal; activation, % at 10 µM; 0.22% of 360,000 active; AID 624168;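 active means activation of at least 8% versus controls, or a plate z-score of at least 8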;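 further: Pro5 are CHO cells carrying HIG-tagged alpha-DG that lacks glycosylation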
FAS-TE inh conf: FAS thioesterase (human) inhibition, confirmation. shares compounds with FAS-TE inh. recombinant FAS-TE, OMFH fluorogenic substrate, fluorescence. inhibition, % at 15 µM. 45% of 2,300 active. AID 624325;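 active means compounds inhibiting the enzyme by at least 50% at 15 µM in any one of the replicates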;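 further: 0% = enzyme with DMSO only and 100% = wells lacking enzyme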
* hit, by the source's call; x = not tested or not shown. Most compounds without a hit are left out; they make up all but 1.1% or so of the library.

SMILES	NPR1 activator	GC-B act	FAS-TE inh	aDG glyco up	FAS-TE inh conf
Cc1cccn2c(=O)c(/C=C(\C#N)C(N)=O)c(N3CCN(Cc4ccc5c(c4)OCO5)CC3)nc12	-11.7	-11.5	55.8*	0.5	68.7*
COc1ccc(CN(CCC(c2ccccc2)c2ccc(OC(C)C)cc2)C(=O)CCl)cc1OC (stereo not drawn)	-22.1	3.8	51.7*	-0.5	4.3
COC(=O)c1cc(C(=O)OCC(=O)NC2CCCCCCC2)cc([N+](=O)[O-])c1	-4.5	-2.0	69.9*	0.0	37.1*
CCCNC(=O)c1ccc(N2CCC3(CC2)CC(c2cccc(Br)c2)=NO3)c(NC(=O)c2ccc(Br)cc2)c1	1.9	-3.9	3.1	-0.3	x
O=C(c1ccoc1)N1CCC2(CC1)Oc1ccc(Cl)cc1C(=O)C21CC(c2ccc(Cl)cc2)=NO1 (stereo not drawn)	-0.9	-3.8	14.4	0.7	x
O=[N+]([O-])c1nn(-c2cccc(Cl)c2)n(O)c1=NCc1cccnc1	3.1	2.7	-8.4	0.4	x
COc1ccc2nc(N3CCCCC3)c(/C=C3\SC(=S)NC3=O)cc2c1	5.4	-5.0	62.0*	0.0	23.9
COCc1cc(C)nc(SCC[N+](C)(C)CC(=O)Nc2ccccc2)c1C#N	10.5	3.5	52.9*	-0.1	62.7*
COc1cccc(NC(=S)N2CCc3cc(OC)c(OC)cc3C2COc2ccc3c(C)cc(=O)oc3c2)c1 (stereo not drawn)	2.0	-1.6	58.2*	-0.2	7.3
Cc1ccc2c(c1)C1CN(C)CCC1N2S(=O)(=O)c1ccc(C#N)cc1 (stereo not drawn)	0.0	-2.9	-13.5	-0.4	x
CC(OC(=O)c1ccc(Cl)c([N+](=O)[O-])c1)C(=O)N1CCN(Cc2ccccc2)CC1 (stereo not drawn)	-0.7	1.4	73.4*	0.3	54.3*
Cc1cccc(C(=O)Oc2ccccc2/C=N/NC(=O)c2ccc(NC(=O)C(C)(C)C)cc2)c1	0.5	-0.5	66.3*	-0.2	18.1
CC1(C)C([N+](=O)[O-])C(c2ccc(F)cc2)NC(c2ccc(F)cc2)C1[N+](=O)[O-] (stereo not drawn)	-1.5	-1.7	37.5	-0.1	x
O=[N+]([O-])c1ccc(NC(=S)NCCc2ccccc2)cc1	4.0	6.9	53.2*	1.9	38.2*
O=C(c1cc(COc2ccc3ncccc3c2)on1)N1CCCC1	-3.4	4.6	-3.2	1.3	x
O=C1c2ccc(-c3ccc(Cl)c(C(F)(F)F)c3)cc2S(=O)(=O)c2cccc(C(=O)N3CCN(c4ccc(Cl)cn4)CC3)c21	2.4	3.7	66.6*	0.6	2.4
CC12C(=O)N(c3cccc(OC(=O)c4ccco4)c3)C(=O)C1C1c3ccccc3C2c2ccccc21 (stereo not drawn)	-4.2	1.5	43.8	0.2	x
O=C(COC(=O)c1cc([N+](=O)[O-])ccc1N1CCOCC1)c1ccc(Br)cc1	6.2	-5.2	62.9*	0.1	6.6
CCOC1=C2[C@@H](CN(S(=O)(=O)c3ccc(C)cc3)[C@H]2c2ccc(CC)cc2)[C@H]2C(=O)N(c3ccccc3)C(=O)[C@H]2C1	3.0	-2.5	50.4*	-0.2	9.7
CS(=O)(=O)c1cc([N+](=O)[O-])c(Sc2nc3ccccc3[nH]2)c([N+](=O)[O-])c1	-2.6	-5.0	51.0*	1.4	32.1
O=C(CCCn1c(SCc2ccccc2F)nc2ccccc2c1=O)NCC1CCCO1 (stereo not drawn)	-11.2	1.7	4.1	0.4	x
Cc1c(Cl)cccc1N1C(=O)C(N2C(=O)c3cccc([N+](=O)[O-])c3C2=O)C1c1cccs1 (stereo not drawn)	x	x	62.7*	0.2	34.5
Cc1sc2ncnc(N3CCC(C(=O)Nc4sc5c(c4C(N)=O)CCC(C)C5)CC3)c2c1C (stereo not drawn)	-4.3	3.0	66.0*	0.8	-1.1
O=C(N/C(=C/c1ccc(Cl)cc1)C(=O)N1CCOCC1)c1ccccc1	0.3	0.6	-3.2	0.0	x
COC(=O)[C@@]1(Cc2ccc(OC)cc2)[C@H]2c3cc(C(=O)N4CCCC4)n(Cc4ccc(C)o4)c3C[C@H]2CN1C(=O)c1ccccc1	-1.0	3.3	x	x	x
SMILES	NPR1 activator	GC-B act	FAS-TE inh	aDG glyco up	FAS-TE inh conf
Cc1cc(=O)[nH]c(SCC(=O)Nc2ccc(Cl)cc2)n1	-3.9	-0.8	x	x	x
O=C(NCc1ccc(C(F)(F)F)cc1)C1CC(c2ccc(C(F)(F)F)cc2)=NO1 (stereo not drawn)	-1.2	-0.5	16.9	1.2	x
C[C@]12Cc3ccccc3C1CC1=N[C@@H](c3ccc(C(F)(F)F)cc3)O[C@@]13C[C@@H]2C(=O)N3C1CCN(Cc2ccccc2)CC1 (stereo partly drawn)	-0.1	11.0	x	x	x
O=C(NCc1cn(-c2ccccc2)nc1-c1ccccc1)c1cc([N+](=O)[O-])cc([N+](=O)[O-])c1	-3.1	4.9	25.9	1.8	x
CC(C)(CNC(=O)c1ccc([N+](=O)[O-])c(Cl)c1)CNC(=O)c1ccc([N+](=O)[O-])c(Cl)c1	6.9	11.2	56.3*	-0.1	63.3*
Cc1ccccc1C1=C/C(=C(\SS/C(C(=O)c2ccc(OCC(=O)O)c(Cl)c2Cl)=C2\C=C(c3ccccc3C)SS2)C(=O)c2ccc(OCC(=O)O)c(Cl)c2Cl)SS1	-25.0	-0.9	83.0*	-0.2	88.0*
COc1cc(NC(=O)C2CCCN(S(=O)(=O)c3ccccc3[N+](=O)[O-])C2)cc(OC)c1 (stereo not drawn)	-7.9	-3.6	x	x	x
COC(=O)C1CCCCN1C(=O)c1cc(COc2cccc3cnccc23)on1 (stereo not drawn)	2.5	1.7	5.8	2.3	x
Cc1ccc(C2=NN(C(=O)CCC(=O)O)C(c3cccc([N+](=O)[O-])c3)C2)cc1 (stereo not drawn)	0.8	-0.7	-0.8	0.0	x
COc1cccc(CC(=O)N(Cc2ccccc2)c2ccccc2C(=O)Nc2cc(OC)ccc2OC)c1	-18.1	-21.2	x	x	x
COc1cc2c(C)nc3onc(-c4ccccc4)c3c2cc1OC	-5.0	-14.4	69.9*	-0.3	45.1*
COc1cc2c(-c3ccc4cc[nH]c4c3)c(-c3ccsc3)oc(=O)c2cc1OC	-11.6	-9.0	32.2	0.1	x
O=C1C[C@@H](O)[C@H](O)c2cccc(O)c21	4.7	1.3	x	x	x
CCN(CC)C(=O)CC[C@@H]1CC[C@]2(CCCN(C(=O)c3ccco3)C2)O1	-0.9	-3.6	x	x	x
COc1ccc(Cc2nc3ccc(C(=O)NCc4cc(C)no4)cc3o2)cc1	-0.3	3.9	-2.7	0.1	x
CCC(c1c[nH]c2ccccc12)c1cn(C)c2ccccc12 (stereo not drawn)	-4.5	-0.1	x	x	x

From PubChem
